In all, about 200,000 compounds went through this assay and about 80 (0.04%) were called active.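 Rule for the calls: active = activation above the mean across all tested compounds plus 3 SD, cutoff set per campaign (cut at about 5.5% in these data); inactive = the rest.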 For the sample, actives were picked, then their nearest neighbours and some compounds at random.

This test is described as follows: Hsp70 transcriptional activators, primary screen, cell-based, HeLa, Hsp70 promoter luciferase, luminescence, 10 µM (AID 1203).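 Note: 100% = MG132 at 30 µM as the positive control and 0% = DMSO.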 To be noted: HeLa Hsp70 promoter luciferase reporter, at 10 µM, active compounds read high, scaled: vehicle 0, proteasome-inhibitor control 100%.
Consider `Cc1cc(Cl)ccc1OCCCC(=O)NCc1ccncc1`, for which the activation is 0.28% (inactive).

With `CN1CCN(C(=O)CCc2nc(-c3ccc(Cl)cc3)no2)CC1`, the activation was -0.33% (inactive).

With `COCCNC(=S)N(Cc1cccnc1)Cc1ccc(OC)c(OC)c1`, the activation was -0.35% (inactive).

On to `Cc1ccc(CN2CCN(Cc3cccc(C)n3)CC2CCO)cc1` (stereo not drawn), for which the activation was 0.01% (inactive).

Take `COc1cccc(CNC(=O)CCC2CCCN(C(=O)c3ccoc3C)C2)c1` (stereo not drawn): the activation is -0.21% (inactive).

As to `CCn1cc(C(=O)Nc2cc(C)ccc2C)c(=O)c2ccc(C)nc21`, the activation is -0.16% (inactive).

As for `CN(C)C(=O)N1CCNCC1`, the activation is -0.1% (inactive).

Regarding `Cc1ccc(-n2c(SCC(=O)N3c4ccccc4Sc4ccccc43)nnc2-c2ccncc2)cc1`, the activation is -0.33% (inactive).

Turning to `NNC(=O)c1cnn(-c2ccccc2)c1C(F)(F)F`, the activation is 0.08% (inactive).

On to `Cc1nc(S(=O)(=O)c2ccc(Br)cc2)nc2c1CCC2`, for which the activation is -0.24% (inactive).

As for `CNC(=S)N1CCN(c2ccccn2)CC1`, the activation was 0.23% (inactive).

`CCc1ccccc1NC(=O)CN(C)C(=O)COc1ccc(C)nc1[N+](=O)[O-]`: the activation was -0.28% (inactive).

Take `Cc1cccc(NC(=S)Nc2ccc3cn[nH]c3c2)c1`: the activation was -0.39% (inactive).

`CC(NC(=S)Nc1ccc(OC(F)F)cc1)c1ccc(F)cc1` (stereo not drawn): the activation is -0.29% (inactive).

Take `C=CCn1cc(C(=O)NCc2ccc(Cl)cc2)c(=O)c2cc(S(=O)(=O)N(CC)CC)ccc21`: the activation was -0.11% (inactive).

On to `N#C/C(=C/c1ccc(N2CCOCC2)o1)C(=O)N1CCOCC1`, for which the activation was -0.09% (inactive).

As for `COc1ccc(C2CC(c3cccs3)=NN2C(=O)CSc2nnc(N)s2)cc1OC` (stereo not drawn), the activation is -0.12% (inactive).

Consider `Cc1ccc(C(=O)NCC(=O)O)s1`, for which the activation was 0.11% (inactive).

For `Cc1cc(C(=O)NNC(=O)c2cccc(S(=O)(=O)N3CCOCC3)c2)c2ccccc2n1`, the activation was -0.21% (inactive).

As to `NC(=O)C[C@@H]1NC(=O)CNC(=O)c2cc([N+](=O)[O-])cc(I)c2NCCC(C(N)=O)NC1=O` (stereo partly drawn), the activation is 0.03% (inactive).

In the case of `O=C1NC2(CCCCCC2)C(=O)N1CCS(=O)(=O)Oc1ccccc1`, the activation was -0.27% (inactive).

Regarding `CN1C(=O)/C(=C/c2ccc(C(=O)NC3CCCC3)cc2)Oc2ccccc21`, the activation is 0.12% (inactive).

With `COc1ccc(S(=O)(=O)N(C)CC(=O)N2CCCC2)cc1Cl`, the activation was -0.1% (inactive).

`COC(=O)C1=CN(Cc2ccc(OC)c(OC)c2)C=C(C(=O)OC)C1c1cccs1`: the activation is -0.18% (inactive).

In the case of `O=C(CO/N=C/c1ccc(OC(F)F)cc1)NCc1ccc(F)cc1`, the activation was 0.12% (inactive).

On to `COc1ccc(NC(=O)CSc2nnc(-c3ccccc3F)n2C2CC2)cc1S(N)(=O)=O`, for which the activation is -0.2% (inactive).

As to `C/C(CC(=O)N1CCN(C=O)CC1)=N\NC(=O)c1ccc(Br)cc1`, the activation was -0.22% (inactive).

Consider `O=C(Cc1cc(=O)[nH][nH]1)N/N=C/c1ccccc1[N+](=O)[O-]`, for which the activation is -0.41% (inactive).

For the molecule `Cc1ccc(NC(=O)OCc2cncs2)cc1`, the activation is 0.06% (inactive).

`COc1ccc(NC(=S)NCCNC(C)=O)cc1`: the activation was 0.67% (inactive).

As to `O=Cc1cn(Cc2ccccc2)nc1-c1cccnc1`, the activation was -0.04% (inactive).

Regarding `CCC(=O)NC(Nc1cc(C)ccn1)(C(F)(F)F)C(F)(F)F`, the activation was -0.11% (inactive).

On to `COc1ccc(CNC(=O)C2CCN(S(C)(=O)=O)CC2)cc1`, for which the activation was -0.22% (inactive).

With `COc1cccc(OCc2cc(/C=N/NC(=O)c3nc(Cl)c(Cl)c(N)c3Cl)ccc2OC)c1`, the activation was -0.07% (inactive).

For `Cn1c(=O)cc(OCC(=O)N2CCN(c3ccccc3F)CC2)c2ccccc21`, the activation was 0.82% (inactive).

In the case of `COc1ccc(C(CC(=O)c2ccccc2)S(=O)(=O)c2ccccc2)cc1` (stereo not drawn), the activation is -0.26% (inactive).

With `Cc1cc(C)c(OCCN2CC(C)OC(C)C2)c(Br)c1` (stereo not drawn), the activation was -0.19% (inactive).

For the molecule `O=C(CCC(=O)c1cccs1)NC1CCCCCC1`, the activation is -0.2% (inactive).

On to `Cc1cc(C)n(CC(=O)Nc2ccc([N+](=O)[O-])cc2)n1`, for which the activation was -0.28% (inactive).

With `CCOC(=O)NN1C(=O)c2ccccc2NC1c1cccc(O)c1` (stereo not drawn), the activation was -0.06% (inactive).

Regarding `Cc1ccccc1N1C(=O)C(Oc2ccc(Cl)cc2)C1CNCC1CCCO1` (stereo not drawn), the activation was -0.08% (inactive).

On to `CC[C@H]1OC(=O)[C@H](C)[C@@H](O[C@H]2C[C@@](C)(OC)[C@@H](O)[C@H](C)O2)[C@H](C)[C@@H](O[C@@H]2O[C@H](C)C[C@H](N(C)C)[C@H]2O)[C@](C)(O)C[C@@H](C)[C@@H]2N[C@@H](COCCOC)O[C@H]([C@H]2C)[C@]1(C)O`, for which the activation is -0.19% (inactive).

For `CC1CCN(C(=S)c2cccc([N+](=O)[O-])c2)CC1`, the activation was -0.04% (inactive).

With `O=C(COC(=O)c1cc([N+](=O)[O-])ccc1NCc1ccccc1)NC1CCCCC1`, the activation was -0.39% (inactive).

As to `Cc1cccc(C)c1NC(=S)N(Cc1cccnc1)Cc1ccccc1Cl`, the activation was -0.11% (inactive).

Consider `COCc1c(C(=O)OCc2c(C)noc2C)oc2ccccc12`, for which the activation is 0.25% (inactive).

For `CCOC(=O)NN1C(=O)c2ccccc2NC1c1ccccc1O` (stereo not drawn), the activation is -0.07% (inactive).

For `CCCOC1CCCN(Cc2cn(C)nc2-c2ccccc2F)C1` (stereo not drawn), the activation is -0.04% (inactive).

Turning to `O=C(CSc1ccc([N+](=O)[O-])cn1)Nc1ccc(N2CCOCC2)cc1`, the activation is -0.24% (inactive).

For the molecule `CCCC1CCC(=NNC(=S)NCCc2ccccc2)CC1` (stereo not drawn), the activation is -0.28% (inactive).

Turning to `Cc1nnc(SCC(=O)NNC(=O)c2ccc(Cl)cc2)n1CC1CCCO1` (stereo not drawn), the activation was -0.36% (inactive).

As for `CCCN(CC1COc2ccccc2O1)C(=S)Nc1ccc(C)cc1` (stereo not drawn), the activation is -0.24% (inactive).

`COc1ccc(-c2nc(N)sc2C2(O)C(=O)Nc3c(Br)cc(F)cc32)cc1OC` (stereo not drawn): the activation was -0.09% (inactive).

For `Cc1cc(NC(C)C)n2c(nc3ccccc32)c1C#N`, the activation was -0.27% (inactive).

For the molecule `Cc1cccc(NC(=S)NC(=O)c2ccc(Br)o2)c1`, the activation was 0.26% (inactive).

In the case of `NS(=O)(=O)c1cccnc1Nc1cccc(Cl)c1`, the activation was 0.75% (inactive).

Regarding `NC(=O)c1ccc(NC(=O)COC(=O)c2c3c(nc4ccccc24)/C(=C\c2ccc4c(c2)OCO4)CCC3)cc1`, the activation is -0.43% (inactive).

With `CCOc1ccc(N2CC(C(=O)NCCN3C(=O)S/C(=C\c4cccnc4)C3=O)CC2=O)cc1` (stereo not drawn), the activation was -0.14% (inactive).

As to `CC(C)Oc1ccccc1C(=O)NC(CO)C(=O)O` (stereo not drawn), the activation is 0.09% (inactive).

With `CCN(CC)C(=O)C(=O)Nc1cccc(Br)c1`, the activation was -0.16% (inactive).

In the case of `COc1ccc2c(CC(=O)OCC(=O)Nc3ccccc3[N+](=O)[O-])coc2c1`, the activation is -0.38% (inactive).

As for `O=C(Nc1ccccc1F)c1ccccc1-c1ccc(C(F)(F)F)cc1`, the activation is -0.36% (inactive).

As for `Cc1cccc(OCC(O)CN2CCN(CCN3C(=O)c4cccc5cccc(c45)C3=O)CC2)c1C` (stereo not drawn), the activation was -0.21% (inactive).

`CC1CC(C)(C)NC(=S)N1CCC(=O)N1CCN(Cc2ccccc2)CC1` (stereo not drawn): the activation was -0.64% (inactive).

As to `CCOC(=O)c1c(NC(=S)NC(=O)/C=C/c2cccs2)sc(C)c1C`, the activation was -0.28% (inactive).

On to `C/C(=N\Nc1ncc(Cl)cc1Cl)c1cccs1`, for which the activation was -0.17% (inactive).

On to `O=S(=O)(ON(c1ccccc1)S(=O)(=O)c1ccccc1)c1ccccc1`, for which the activation is -0.24% (inactive).

As for `COc1ccc(N(CC(=O)Nc2ccc(C)cc2C)S(=O)(=O)c2ccccc2[N+](=O)[O-])c(OC)c1`, the activation is -0.09% (inactive).

In the case of `Cc1cc(C)n2nc(SCC(=O)NC(=O)NCc3ccco3)nc2n1`, the activation was -0.06% (inactive).

Take `CC(=O)c1ccc(NC(=S)N(Cc2ccccc2)C(C)C2CC2)cc1` (stereo not drawn): the activation was -0.19% (inactive).

In the case of `CC(=C/c1ccccc1)/C=N/NC(=O)c1cc(C)oc1C`, the activation was 0% (inactive).

Consider `Cc1ccnc(SCC(N)=O)n1`, for which the activation is -0.02% (inactive).

For the molecule `COc1ccc2c(c1)CCC/C2=N\OC(=O)c1ccccc1F`, the activation is 0.09% (inactive).

For the molecule `Cc1cc(C)cc(NC(=O)c2cccc(NC(=O)C3C4CC5OC(=O)C3C5C4)c2)c1` (stereo not drawn), the activation is 0.09% (inactive).

`CC(OC(=O)c1ccccc1OCc1ccc(Cl)cc1)C(N)=O` (stereo not drawn): the activation was -0.14% (inactive).

Take `COc1cccc(-c2nn(-c3ccccc3)cc2/C=C(\C#N)C(=O)NCCCn2ccnc2)c1`: the activation is -0.06% (inactive).

Regarding `OCCC1CN(Cc2ccccc2-c2ccco2)CCN1Cc1ccsc1` (stereo not drawn), the activation was -0.08% (inactive).

On to `O=C(O)c1n[nH]nc1-c1ccccc1`, for which the activation is -0.44% (inactive).

In the case of `NS(=O)(=O)c1ccc(N=Cc2ccc(Br)s2)cc1`, the activation is -0.31% (inactive).

In the case of `O=C1Oc2ccccc2C(=O)/C1=C/c1ccccc1O`, the activation is -0.37% (inactive).

For `O=C(NNC(=S)Nc1ccc(Br)cc1Cl)c1ccco1`, the activation is -0.21% (inactive).

Consider `CC(OC(=O)c1ccccc1N1C(=O)C2C3CCC(C3)C2C1=O)C(=O)c1ccccc1` (stereo not drawn), for which the activation was -0.1% (inactive).

For `CC(=O)c1c(C)[nH]c(C(=O)OCC(=O)NCCC(C)C)c1C`, the activation is -0.33% (inactive).

For the molecule `CN(C)c1ccc(C2Nc3ccccc3C(=O)N2NS(=O)(=O)c2ccccc2)cc1` (stereo not drawn), the activation was -0.44% (inactive).

In the case of `CC1CN/C(=C\C(=O)c2ccc(Br)cc2)C(=O)N1` (stereo not drawn), the activation was -0.31% (inactive).

Take `Cc1cccc(NC(=O)Cn2c(=O)n(Cc3ccccc3)c(=O)c3c(C)c(C)sc32)c1`: the activation was -0.2% (inactive).

With `O=C(Nc1ccccc1Cl)/C(Cl)=C(\Cl)S(=O)c1ccccc1` (stereo not drawn), the activation is 26.1% (active).

As to `Cn1nc(C(F)(F)F)c2cc(C(=O)N3CCOCC3)sc21`, the activation is 0.19% (inactive).

These data come from PubChem BioAssay AID1203 (The Scripps Research Institute Molecular Screening Center, 2008).
